Assay [1] is described as follows: NS1 protein of Zika virus - qHTS assay to identify small molecule inhibitors in human HEK 293 cells (AID 1347053). Further: series mostly up to about 46 µM; nearly all actives have a fitted effect of over 55% in size. The method, boiled down: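 Readout was TR-FRET using paired anti-NS1 antibodies after 24 h infection of HEK 293 cells with ZIKV MR766 (MOI = 0.5). Compound preceded virus by 1 h; reduced signal reflects lower NS1 expression.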
For orientation: In qHTS, concentration-response curves come from the screen itself.

For assay [2], the target named is T1, Tyrosine-protein phosphatase non-receptor type substrate 1 (Homo sapiens) + Leukocyte surface antigen CD47 (Homo sapiens) (UniProt P78324+Q08722). Kind of assay: CD47-SIRPalpha protein protein interaction - HTRF assay qHTS validation (AID 1347058; active means well fitted curve in the direction sought with a large enough effect in the signal ratio, not every such curve was filed as active; the % refers to the signal ratio; further: series mostly up to about 38 µM). The method, boiled down: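 Soluble extracellular domains (6His-CD47, Avi-tag-biotinylated SIRPalpha) in PBS pH 7.4 with 0.05% IGEPAL CA-630. Compounds were preincubated 30 min at RT with CD47 and anti-His-Eu, then SIRPalpha and SAV-XL665 were added. TR-FRET 665/615 ratio.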
T1 sequence (P78324 whole entry, looked up, the tested form may be a part): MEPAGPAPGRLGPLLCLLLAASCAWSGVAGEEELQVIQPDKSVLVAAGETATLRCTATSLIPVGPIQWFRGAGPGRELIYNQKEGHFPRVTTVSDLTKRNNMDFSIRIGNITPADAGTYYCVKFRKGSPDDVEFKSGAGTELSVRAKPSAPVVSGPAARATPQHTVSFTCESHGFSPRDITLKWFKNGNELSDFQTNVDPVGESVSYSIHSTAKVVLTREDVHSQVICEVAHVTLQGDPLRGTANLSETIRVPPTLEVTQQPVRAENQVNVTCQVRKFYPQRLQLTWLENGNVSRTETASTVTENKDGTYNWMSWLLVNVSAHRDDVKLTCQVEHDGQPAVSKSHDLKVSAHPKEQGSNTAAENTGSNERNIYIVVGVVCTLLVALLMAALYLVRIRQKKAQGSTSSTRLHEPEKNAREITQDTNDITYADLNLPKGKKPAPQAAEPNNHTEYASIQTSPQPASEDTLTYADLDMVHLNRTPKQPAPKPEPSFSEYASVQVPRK
T1 sequence (Q08722 whole entry, looked up, the tested form may be a part): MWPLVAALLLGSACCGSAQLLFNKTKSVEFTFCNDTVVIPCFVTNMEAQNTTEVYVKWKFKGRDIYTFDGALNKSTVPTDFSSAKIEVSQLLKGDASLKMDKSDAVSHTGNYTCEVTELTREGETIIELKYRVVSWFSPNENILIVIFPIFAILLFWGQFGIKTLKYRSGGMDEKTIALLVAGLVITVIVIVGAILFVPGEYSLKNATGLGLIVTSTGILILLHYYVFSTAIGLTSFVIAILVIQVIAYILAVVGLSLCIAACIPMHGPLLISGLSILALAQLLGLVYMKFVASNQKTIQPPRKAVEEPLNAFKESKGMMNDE
(In general: TR-FRET usually uses a lanthanide donor and a delayed reading to cut background.)

Assay [3] addresses T1, Tyrosine-protein phosphatase non-receptor type substrate 1 (Homo sapiens) + Leukocyte surface antigen CD47 (Homo sapiens). As to the kind of experiment: CD47-SIRPalpha protein protein interaction - Alpha assay qHTS validation (AID 1347059).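 Further: bead proximity luminescence from CD47 binding SIRPalpha after compound preincubation with SIRPalpha.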 Put shortly: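 In PBS (pH 7.4) with 0.05% IGEPAL CA-630, compound is preincubated with biotin-Avi-SIRPalpha ectodomain before His-CD47 ectodomain and affinity beads are added. Light-protected room-temperature incubations; AlphaScreen readout.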

Assay [4] addresses Parathyroid hormone/parathyroid hormone-related peptide receptor (Homo sapiens) (UniProt Q03431). Kind of assay: qHTS for PTHR1 Agonists: Optimization Screen against the NCGC LOPAC library (AID 1347079).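 Further: GloSensor cAMP luminescence in HEK-293 GP2 cells expressing human PTHR1 with IBMX.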 The method, boiled down:
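HEK-293 GP2 cells, PTHR1 + GloSensor cAMP; 3000 cells/well, o/n. Luciferin + IBMX 0.5mM each (stock), 1 hr 37C. Cpd titration, 1 hr 37C. Lum after 15 min RT. Ctrl M-PTH(1-15) top 10uM.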

Assay [5] deals with N-terminal Xaa-Pro-Lys N-methyltransferase 1 (Homo sapiens) (UniProt Q9BV86). As to the kind of experiment: qHTS Assay for Inhibitors of N-terminal methyltransferase 1 (NTMT1): LOPAC validation of the NTMT1 SAHH-coupled ThioGlo3 Assay (AID 1347143).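 Further: SAH from peptide methylation measured as thiol fluorescence via SAHH coupling and ThioGlo3; nearly all actives have a fitted effect of over 70% in size.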 Further: potency means the concentration at half of the fitted maximal effect. Put shortly:
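In this qHTS pilot against the LOPAC set, 125nM NTMT1 met compounds tested at multiple concentrations, and fluorescence was normalized to background.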

Assay [6] has as its system Zika virus NS2B-NS3 protease (unlinked). As to the kind of experiment: Optimization of GU AMC qHTS for Zika virus inhibitors: Unlinked NS2B-NS3 protease assay (AID 1347151). Further: nearly all actives have a fitted effect of over 80% in size. Further: potency means the concentration at half of the fitted maximal effect. Put shortly:
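Percent inhibition is derived from the 15-min change in AMC fluorescence, normalized against no-inhibitor and no-enzyme controls, then fitted to a 4-parameter Hill curve. Aprotinin was the intraplate control.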

The test system of assay [7] is Zika virus NS2B-NS3 protease (unlinked complex). Kind of assay: Confirmatory screen GU AMC qHTS for Zika virus inhibitors (AID 1347153).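 Further: enzyme at 25 nM with substrate at 10 µM below its Km of 18.3 µM; potency means the concentration at half of the fitted maximal effect; nearly all actives have a fitted effect of over 70% in size.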 The method, boiled down: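 Unlinked NS2B-NS3 complex (25 nM) in 10 mM Tris-HCl pH 8.0, 0.01% Tween 20 preincubated 15 min with compound, then 10 microM Bz-Nle-KRR-AMC (Km 18.3 µM). Fluorescence change over 15 min, normalized, Hill-fitted.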

Assay [8] addresses T1, Tyrosine-protein phosphatase non-receptor type substrate 1 (Homo sapiens) + Leukocyte surface antigen CD47 (Homo sapiens). Kind of assay: CD47-SIRPalpha protein protein interaction - LANCE assay qHTS validation (AID 1347057; active means well fitted curve in the direction sought with a large enough effect in the signal ratio, with a control signal flat, not every such curve was filed as active; the % refers to the signal ratio; further: series mostly up to about 38 µM). The method, boiled down:
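Inhibition of soluble CD47/SIRPalpha ectodomain association by titrated compounds, measured as 665/615 nm time-resolved FRET ratio after sequential 30 min room-temperature incubations.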

For a further assay, the target named is Furin (Homo sapiens) (UniProt P09958). As to the kind of experiment: Furin counterscreen qHTS for Zika virus inhibitors (AID 1347149).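 Further: purified recombinant full-length human furin enzyme at 5 nM; fluorescence gain from furin cutting a BOC-RVRR-AMC peptide substrate over 15 min; top concentration of the series differs between compounds; nearly all actives have a fitted effect of over 70% in size.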 Put shortly: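 Counterscreen measures cleavage of 2 microM BOC-RVRR-AMC, below its ~15 microM Km, by 5 nM full-length human furin at pH 7.0 after a 15-min compound preincubation. Inhibition derives from the 15-min fluorescence increase at 37C.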
Sequence of Furin (Homo sapiens) (P09958 whole entry, looked up): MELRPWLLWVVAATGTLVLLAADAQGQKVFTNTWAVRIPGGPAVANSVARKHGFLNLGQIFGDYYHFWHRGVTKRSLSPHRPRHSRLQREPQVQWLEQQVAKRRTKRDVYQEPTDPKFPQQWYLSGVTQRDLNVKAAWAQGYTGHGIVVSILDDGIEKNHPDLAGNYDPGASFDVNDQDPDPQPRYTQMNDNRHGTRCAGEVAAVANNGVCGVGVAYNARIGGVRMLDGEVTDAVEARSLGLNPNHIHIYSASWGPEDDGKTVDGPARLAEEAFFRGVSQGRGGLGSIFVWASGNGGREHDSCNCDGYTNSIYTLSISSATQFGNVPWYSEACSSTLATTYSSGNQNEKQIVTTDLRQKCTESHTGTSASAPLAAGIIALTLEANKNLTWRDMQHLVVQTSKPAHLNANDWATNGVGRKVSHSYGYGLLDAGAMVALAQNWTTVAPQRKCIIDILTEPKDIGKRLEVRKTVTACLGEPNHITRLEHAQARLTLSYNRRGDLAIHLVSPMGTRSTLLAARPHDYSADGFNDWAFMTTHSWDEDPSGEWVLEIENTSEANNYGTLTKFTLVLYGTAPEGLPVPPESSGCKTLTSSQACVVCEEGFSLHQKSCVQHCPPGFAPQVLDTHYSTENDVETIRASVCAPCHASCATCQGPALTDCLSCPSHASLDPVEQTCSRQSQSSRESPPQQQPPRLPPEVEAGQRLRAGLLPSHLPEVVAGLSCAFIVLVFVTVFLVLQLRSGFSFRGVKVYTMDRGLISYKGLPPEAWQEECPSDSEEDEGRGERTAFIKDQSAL

The structures appear in SMILES notation. Records with an inconclusive call do not appear. Activity calls are given as the source filed them. Unless noted, the call rests on the fitted dose curve; in most records, active means well fitted curve in the direction sought with a large enough effect; inconclusive means small, poorly fitted or top-dose-only effect, or another doubt; inactive means no such curve, though single readings can be large; an effect the other way counts as inactive or inconclusive.

Sequence of Parathyroid hormone/parathyroid hormone-related peptide receptor (Homo sapiens) (Q03431 whole entry, looked up): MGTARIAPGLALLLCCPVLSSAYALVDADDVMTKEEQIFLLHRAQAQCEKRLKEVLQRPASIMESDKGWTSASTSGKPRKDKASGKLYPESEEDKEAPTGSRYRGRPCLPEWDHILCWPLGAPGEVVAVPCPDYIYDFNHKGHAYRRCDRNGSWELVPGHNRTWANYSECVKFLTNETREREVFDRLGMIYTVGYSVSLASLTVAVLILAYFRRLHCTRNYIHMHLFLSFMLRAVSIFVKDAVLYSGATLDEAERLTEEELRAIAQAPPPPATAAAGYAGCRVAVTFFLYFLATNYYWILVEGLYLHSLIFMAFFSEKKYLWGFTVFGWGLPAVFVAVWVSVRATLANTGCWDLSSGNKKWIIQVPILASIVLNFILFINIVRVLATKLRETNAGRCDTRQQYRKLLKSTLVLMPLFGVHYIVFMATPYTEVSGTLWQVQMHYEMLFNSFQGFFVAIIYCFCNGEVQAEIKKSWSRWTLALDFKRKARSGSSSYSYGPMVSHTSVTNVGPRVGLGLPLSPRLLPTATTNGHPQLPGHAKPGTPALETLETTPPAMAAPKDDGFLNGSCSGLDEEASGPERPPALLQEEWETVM
Sequence of N-terminal Xaa-Pro-Lys N-methyltransferase 1 (Homo sapiens) (Q9BV86 whole entry, looked up): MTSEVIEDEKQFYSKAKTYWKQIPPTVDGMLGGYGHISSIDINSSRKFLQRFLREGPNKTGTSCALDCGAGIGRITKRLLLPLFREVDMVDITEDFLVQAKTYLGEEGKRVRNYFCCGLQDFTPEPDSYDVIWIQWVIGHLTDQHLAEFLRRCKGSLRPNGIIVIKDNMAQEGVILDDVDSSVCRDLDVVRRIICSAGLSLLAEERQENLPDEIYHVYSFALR

Turning to `CCCCCCCCCCC(C)(C)C(=O)Nc1c(OC)cc(OC)cc1OC`, the Potency entry in assay [1], in assay [3], in assay [4] and in assay [5] was “inactive” each time. Moreover, in [2], the outcome was inactive.
For `Cc1cccc(C2CN(C)CCc3c2cc(O)c(O)c3Cl)c1` (stereo unspecified), the Potency result in [1], in [3], in [4] and in [6] was “inactive” throughout. Besides, in assay [2], the result was inactive. In assay [5], the Potency is 56.2 µM (active).
Turning to `CC(N)=NCCCC[C@@H](N)C(=O)O`, the Potency entry in [1], in [3], in [4], in [5] and in assay [6] was “inactive” in each case. Moreover, the result in assay [2] was inactive.
Regarding `Cc1cccc(C)c1OCC(N)C(C)C` (stereo unspecified), the Potency entry in [1], in assay [3], in assay [4] and in assay [6] was “inactive” in each case. Besides, the result in assay [2] was inactive. The Potency in assay [5] was 50.1 µM (active).
For `COC1(C2=NCCN2)COc2ccccc2O1` (stereo unspecified), the Potency result in assay [1], in [3], in assay [4], in assay [5] and in assay [6] was “inactive” each time. The result in [2] was inactive.
In the case of `NC(Cc1cccc(-c2ccccc2CP(=O)(O)O)c1)C(=O)O` (stereo unspecified), the Potency entry in assay [1], in assay [3], in [4], in assay [5] and in assay [6] was “inactive” in each case. In addition, the outcome in assay [2] was inactive.
On to `COc1cc(/C=C(\C#N)C(=O)Nc2nnc(C(F)(F)F)s2)ccc1OCc1ccc(C(F)(F)F)cc1C(F)(F)F`, for which the Potency entry in assay [1] and in assay [4] was “inactive” in each case. Further, the outcome in assay [2] was inactive. In addition, the Potency in [5] was 56.2 µM (active); in assay [6], 2.12 µM (active); in assay [7] it was 15.2 µM (active).
Take `N=C(N)c1ccc(OCCCCCOc2ccc(C(=N)N)cc2)cc1` (tested in a mixture with another compound): the Potency result in assay [1], in [3] and in assay [4] was “inactive” in each case. Moreover, the outcome in assay [2] was inactive. Moreover, the Potency in assay [5] is 20 µM (active).
For `N=C(N)SCCN`, the Potency entry in assay [1], in assay [3], in assay [4] and in [5] was “inactive” each time. In addition, the result in assay [2] was inactive.
Turning to `CC(C)(C)c1cc(/C=C(\C#N)C(N)=S)cc(C(C)(C)C)c1O`, the Potency entry in assay [1], in assay [8], in assay [4] and in assay [5] was “inactive” each time. Further, in assay [6], the Potency is 21.2 µM (active).
In the case of `Nc1ccc2c3c(cccc13)C(=O)NC2=O`, the Potency result in assay [1], in assay [3], in assay [4] and in assay [5] was “inactive” each time.
As to `COc1cc([C@@H]2c3cc4c(cc3[C@H](O)C3COC(=O)[C@@H]32)OCO4)cc(OC)c1OC` (stereo partly specified), the Potency result in assay [1], in [3], in [4], in assay [5] and in assay [6] was “inactive” throughout. The outcome in [2] was inactive.
With `CCCc1c(-c2ccc(O)cc2)nn(-c2ccc(O)cc2)c1-c1ccc(O)cc1`, the Potency result in [1], in [8], in assay [4] and in assay [5] was “inactive” each time.
With `COc1ccc2c(c1)CCC1C2CC[C@@]2(C)C1CC[C@@H]2NCCCCCCN1C(=O)C=CC1=O` (stereo partly specified), the Potency entry in assay [1], in assay [8], in assay [4], in [5] and in assay [6] was “inactive” each time.
Regarding `c1ccc(C2CN3CCSC3=N2)cc1` (stereo unspecified), the Potency result in [1], in assay [3], in assay [4], in assay [5] and in [6] was “inactive” throughout. Besides, the outcome in assay [2] was inactive.
In the case of `NCCCNCCCCNCCCN`, the Potency entry in [1], in assay [3], in assay [4] and in assay [6] was “inactive” each time. Further, the outcome in [2] was inactive.
With `CC#CCOC(=O)c1c(C)nc2sc3c(c2c1N)CCC(O)C3` (stereo unspecified), the Potency entry in assay [1], in [3] and in [4] was “inactive” throughout. Besides, the Potency in [5] is 56.2 µM (active).
Regarding `NC(=O)CNCCC(c1ccccc1)c1ccccc1`, the Potency entry in assay [1], in [8], in [4], in assay [5] and in assay [6] was “inactive” each time.
Regarding `CCCCCCCCCCC/C=C\C(C)(C)/C=C\CCCC(=O)O`, the Potency entry in assay [1], in assay [3], in [4] and in [5] was “inactive” each time. In assay [2], the result was inactive. Moreover, the Potency in assay [6] is 6.7 µM (active).
As to `COc1ccc2c(c1)c(CC(=O)O)c(C)n2Cc1ccc(Cl)cc1`, the Potency result in assay [1], in assay [3] and in assay [4] was “inactive” throughout. Further, the outcome in [2] was inactive.
`NC1C=CC=C(C(=O)O)C1` (stereo unspecified): the Potency result in assay [1], in assay [3], in [4], in [5] and in [6] was “inactive” in each case. In addition, the result in assay [2] was inactive.
Turning to `CCOC(=O)C12CC1/C(=N/O)c1ccccc1O2` (stereo unspecified), the Potency entry in assay [1], in assay [3], in assay [4] and in assay [5] was “inactive” each time. In addition, in assay [2], the outcome was inactive.
For the molecule `CC(=O)NNC(=O)N1Cc2ccccc2Oc2ccc(Cl)cc21`, the Potency result in assay [1], in assay [4], in assay [5] and in assay [6] was “inactive” each time. In addition, in [2], the outcome was inactive.
`CCCCCCC/C=C\CCCCCCCCC(=O)O`: the Potency entry in assay [1], in assay [3], in assay [4] and in assay [5] was “inactive” throughout. Also, in [2], the result was inactive. The Potency in assay [6] is 21.2 µM (active).
Take `CC(=O)/C(C)=N/O`: the Potency entry in assay [1], in [4], in assay [5] and in assay [6] was “inactive” each time. In assay [2], the result was inactive.
Regarding `CN1CC(O)C(O)C(O)C1CO` (stereo unspecified), the Potency entry in assay [1], in assay [8], in assay [4], in assay [5] and in assay [6] was “inactive” throughout.
For `O=C1NC(=O)c2cc(Nc3ccccc3)c(Nc3ccccc3)cc21`, the Potency entry (in [1]; in assay [3]; in [4]; with Furin (Homo sapiens)) was “inactive” each time.
With `N=C(N)c1ccccc1`, the Potency entry in assay [1], in [3], in [4], in [5] and in [6] was “inactive” in each case.
In the case of `COc1ccccc1N1CCN(CCN(C(=O)c2ccc(F)cc2)c2ccccn2)CC1`, the Potency entry in assay [1], in assay [4], in assay [5] and in assay [6] was “inactive” throughout.
In the case of `C=C1C(=O)O[C@@H]2[C@H]3O[C@]3(C)CCC=C(C)CC[C@@H]12`, the Potency result in assay [8], in [3], in assay [4], in assay [5] and in [6] was “inactive” in each case. Also, the result in [2] was inactive.

The values are drawn from PubChem BioAssay (NCATS).
